Results on three compounds are retold here after PubChem BioAssay (EPA / NIEHS).

Calls of active or inactive are those of the source. How the source made its calls: active means hit-call score of the fitted dose curve at least 0.9, where 1 is the maximum; inactive means score below 0.9.

The nature of assay [1]: ATG_GRE_CIS: Attagene CIS-FACTORIAL HepG2 Assay for human Glucocorticoid Response Elements (GRE) (AID 2282947). The settings on record: HepG2 GRE cis-reporter, Attagene multiplex mRNA; actives raise or lower the signal. An outline of the steps:
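Multiplexed cis-reporter mRNA induction, HepG2, 24 h post-dose. RT-PCR, FAM-labelled, HpaI-digested amplicons by CE. Bidirectional fit vs DMSO.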

A short description of assay [2]: ATG_ISRE_CIS: Attagene CIS-FACTORIAL HepG2 Assay for human Interferon Regulatory Factor 1 (IRF1) binding to an Interferon-Stimulated Response Element (ISRE) (AID 2282948). The settings on record: HepG2 ISRE cis-reporter (Attagene), mRNA transcription readout; actives raise or lower the signal. An outline of the steps:
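Endogenous transcription factor activity read as reporter transcript abundance via RT-PCR and capillary electrophoresis. HepG2 cells transiently transfected, 24 h chemical exposure. Gain or loss fitted against DMSO baseline.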

Assay [3] is described as follows: ATG_M_32_CIS: Attagene CIS-FACTORIAL HepG2 Assay for M32 Transcription Factor (Internal Marker) (AID 2282949).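 Further: background control marker of the multiplexed CIS panel rather than a real target.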 The settings on record: HepG2 Attagene cis-factorial M32 reporter, mRNA; actives raise or lower the signal. The procedure, abridged:
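Transient MRTU transfection of HepG2; 24 h compound treatment; TriZol RNA, oligo(dT) RT, reporter PCR, 6-FAM primer extension, HpaI cut, CE. Gain/loss of signal vs DMSO.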

Assay [4] can be described thus: ATG_M_06_CIS: Attagene CIS-FACTORIAL HepG2 Assay for M06 Transcription Factor (Internal Marker) (AID 2282950). The settings on record: HepG2 Attagene CIS-FACTORIAL M06 internal marker reporter; actives raise or lower the signal. An outline of the steps:
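Serves as a background control readout. Transfected HepG2 exposed to compounds for 24 h, then reporter transcripts quantified by fluorescent RT-PCR and capillary electrophoresis. Both directions fitted against DMSO baseline.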

Assay [5] has as its target Hypoxia-inducible factor 1-alpha (Homo sapiens) (UniProt Q16665). The assay is described as follows: ATG_HIF1a_CIS: Attagene CIS-FACTORIAL HepG2 Assay for human Hypoxia Inducible Factor 1 (HIF1A) (AID 2282951). The settings on record: HepG2 Attagene cis-factorial HIF1a reporter transcription; actives raise or lower the signal. The procedure, abridged: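 HepG2, transient cis-reporter library, 24 h dosing. RNA → RT (oligo dT) → PCR → 6-FAM primer extension → HpaI → CE. Bidirectional curve fit vs DMSO.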

Assay [6] concerns the target Hepatocyte nuclear factor 6 (Homo sapiens) (UniProt Q9UBC0). The assay is described as follows: ATG_HNF6_CIS: Attagene CIS-FACTORIAL HepG2 Assay for human Hepatocyte Nuclear Factor 6 (HNF6) (AID 2282952). The settings on record: HepG2 Attagene cis-factorial HNF6 reporter transcription; actives raise or lower the signal. The procedure, abridged:
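Endogenous factor activity read in transiently transfected HepG2 via promoter-regulated reporter transcripts. RNA harvested 24 h post-dosing, reverse-transcribed, PCR-amplified, FAM-labelled, HpaI-digested and resolved by capillary electrophoresis; fitted in both directions against DMSO.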

Assay [7] addresses Heat shock factor protein 1 (Homo sapiens) (UniProt Q00613). Nature of the assay: ATG_HSE_CIS: Attagene CIS-FACTORIAL HepG2 Assay for human Heat Shock Transcription Factor 1 (HSE) (AID 2282953). The settings on record: HepG2 HSE cis-reporter, Attagene RNA transcription; actives raise or lower the signal. The procedure, abridged:
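Endogenous transcription factor activity in transiently transfected HepG2, read as reporter mRNA by RT-PCR with fluorescent capillary electrophoresis after 24 h. Gain or loss of signal fitted versus DMSO baseline.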

Assay [8] is described as follows: ATG_MRE_CIS: Attagene CIS-FACTORIAL HepG2 Assay for human Metal Responsive Element (MRE) (AID 2282954). The following applies: HepG2 MRE cis-reporter transcription, Attagene multiplex; actives raise or lower the signal. The procedure, abridged:
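Multiplexed cis-reporter assay in human HepG2 liver cells, 24 h incubation with test chemical. Reporter transcripts measured by RT-PCR and capillary electrophoresis; values from bidirectional curve fitting versus DMSO.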

A short description of assay [9]: ATG_PBREM_CIS: Attagene CIS-FACTORIAL HepG2 Assay for human Phenobarbital-responsive Enhancer Module (PBREM) (AID 2282955). The settings on record: HepG2 PBREM cis-reporter, Attagene multiplexed transcription; actives raise or lower the signal. The procedure, abridged:
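HepG2, transient MRTU transfection, 24 h dosing; RNA → oligo(dT) RT → PCR → 6-FAM extension → HpaI → CE. Bidirectional fit vs DMSO.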

Assay [10] concerns the target Paired box protein Pax-6 (Homo sapiens) (UniProt P26367). The assay is described as follows: ATG_Pax6_CIS: Attagene CIS-FACTORIAL HepG2 Assay for human Paired Box 6 (PAX6) (AID 2282956). The following applies: HepG2 CIS-FACTORIAL PAX6 reporter transcription, RNA readout; actives raise or lower the signal. An outline of the steps:
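Read-out is reporter transcript level, measured by RT-PCR with fluorescent primer extension and capillary electrophoresis after 24 h dosing of transfected HepG2 cells. Activity in either direction fitted relative to DMSO control.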

Assay [11] is described as follows: ATG_PXRE_CIS: Attagene CIS-FACTORIAL HepG2 Assay for human Pregnane X Receptor Element (PXRE) (AID 2282957). The following applies: HepG2 Attagene CIS-FACTORIAL PXRE reporter, mRNA; actives raise or lower the signal. The procedure, abridged: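 Reporter transcripts under endogenous PXR-responsive cis-regulation quantified from total RNA of transfected HepG2 cells 24 h post-dosing, via RT-PCR with fluorescent primer extension and capillary electrophoresis. Gain or loss of signal fitted against DMSO baseline.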

Assay [12] in a line: ATG_PPRE_CIS: Attagene CIS-FACTORIAL HepG2 Assay for human Peroxisome Proliferator-activated Response Element (PPRE) (AID 2282958). The settings on record: HepG2 PPRE cis-element reporter, Attagene transcription factor profiling; actives raise or lower the signal. An outline of the steps: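 Transcript-level reporter induction in transfected HepG2 cells after 24 h chemical exposure, quantified by fluorescence from RT-PCR products separated by capillary electrophoresis.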

A short description of assay [13]: ATG_RORE_CIS: Attagene CIS-FACTORIAL HepG2 Assay for human RAR-related Orphan Receptor Element (RORE) (AID 2282959). The following applies: HepG2 Attagene cis-factorial RORE reporter, mRNA; actives raise or lower the signal. The procedure, abridged:
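Multiplexed reporter assay measuring mRNA induction from a cis promoter element in transiently transfected HepG2 cells after 24 h treatment. Detection via RT-PCR and capillary electrophoresis fluorescence; DMSO serves as baseline.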

Assay [14] in a line: ATG_Sox_CIS: Attagene CIS-FACTORIAL HepG2 Assay for human SRY-box transcription factor (SOX) (AID 2282960). The settings on record: HepG2 Attagene cis-factorial SOX reporter, mRNA; actives raise or lower the signal. The procedure, abridged: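 Cells were transfected with reporter constructs under cis-regulatory promoters, then exposed to chemicals for 24 h. Reporter transcripts were quantified by fluorescence after RT-PCR and capillary electrophoresis; activity was fitted in both directions against DMSO.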

For assay [15], the target named is Transcription factor Sp1 (Homo sapiens) (UniProt P08047). Nature of the assay: ATG_Sp1_CIS: Attagene CIS-FACTORIAL HepG2 Assay for human Specificity Protein 1 (Sp1) (AID 2282961). The following applies: HepG2 Sp1 cis-reporter transcription, actives raise or lower the signal. The procedure, abridged:
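Measures mRNA induction of an Sp1-linked reporter in HepG2 cells 24 h post-dosing. Multiplexed reporters read by RT-PCR and capillary electrophoresis; DMSO serves as negative control and baseline.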

A short description of assay [16]: ATG_SREBP_CIS: Attagene CIS-FACTORIAL HepG2 Assay for human Sterol Regulatory Element Binding (SREBP) (AID 2282962). The settings on record: HepG2 Attagene cis-factorial SREBP reporter, mRNA; actives raise or lower the signal. An outline of the steps:
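Endogenous SREBP activity read as cis-element-driven reporter transcript in transiently transfected HepG2, 24 h post-dosing; quantified via RT-PCR plus capillary electrophoresis of fluorescent fragments. Gain or loss of signal fitted relative to DMSO baseline.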

Assay [17] concerns the target Signal transducer and activator of transcription 3 (Homo sapiens) (UniProt P40763). Nature of the assay: ATG_STAT3_CIS: Attagene CIS-FACTORIAL HepG2 Assay for human Signal Transducer and Activator of Transcription 3 (STAT3) (AID 2282963). The settings on record: HepG2, Attagene cis-factorial STAT3 reporter transcription; actives raise or lower the signal. An outline of the steps: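 Cis-factorial format: endogenous transcription factors in HepG2 drive transfected reporter units. After 24 h treatment, reporter RNA was reverse-transcribed, amplified, FAM-labelled and HpaI-digested before CE analysis; activity scored in both directions against DMSO.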

A short description of assay [18]: ATG_TA_CIS: Attagene CIS-FACTORIAL HepG2 Assay for human TA Basal Promoter (AID 2282964). The settings on record: HepG2 Attagene CIS-factorial TA basal promoter reporter; actives raise or lower the signal. An outline of the steps:
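Background-control readout: TA basal promoter reporter mRNA, fitted in both directions relative to DMSO. Measured by RT-PCR and capillary electrophoresis 24 hours after treating HepG2 human liver cells transiently carrying multiplexed cis-regulated reporter constructs.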

Assay [19] in a line: ATG_TCF_b_cat_CIS: Attagene CIS-FACTORIAL HepG2 Assay for human T-Cell-Factor with beta-catenin (TCF/b-cat) (AID 2282965). The settings on record: HepG2 TCF/beta-catenin cis-reporter transcription, actives raise or lower the signal. An outline of the steps:
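Endogenous transcription factor activity is captured through cis-promoter reporter constructs transiently introduced into human HepG2 liver cells. Induced reporter mRNA is measured after 24 h and fitted bidirectionally relative to DMSO.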

Chain of Heat shock factor protein 1 (Homo sapiens) (Q00613 whole entry, looked up): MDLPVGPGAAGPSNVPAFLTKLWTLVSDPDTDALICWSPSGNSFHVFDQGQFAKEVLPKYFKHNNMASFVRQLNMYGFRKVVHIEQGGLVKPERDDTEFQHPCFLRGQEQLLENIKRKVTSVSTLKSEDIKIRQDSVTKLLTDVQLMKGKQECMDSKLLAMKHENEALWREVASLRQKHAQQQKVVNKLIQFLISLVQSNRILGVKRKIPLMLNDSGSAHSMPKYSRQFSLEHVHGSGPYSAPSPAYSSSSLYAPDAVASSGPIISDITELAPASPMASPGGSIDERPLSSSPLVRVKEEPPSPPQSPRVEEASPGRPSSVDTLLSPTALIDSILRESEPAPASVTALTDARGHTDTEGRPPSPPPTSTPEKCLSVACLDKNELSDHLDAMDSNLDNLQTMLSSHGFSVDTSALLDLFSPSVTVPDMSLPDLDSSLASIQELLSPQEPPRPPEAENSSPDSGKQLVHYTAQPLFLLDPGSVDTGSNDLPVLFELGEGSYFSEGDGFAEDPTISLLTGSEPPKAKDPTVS
Chain of Hypoxia-inducible factor 1-alpha (Homo sapiens) (Q16665 whole entry, looked up): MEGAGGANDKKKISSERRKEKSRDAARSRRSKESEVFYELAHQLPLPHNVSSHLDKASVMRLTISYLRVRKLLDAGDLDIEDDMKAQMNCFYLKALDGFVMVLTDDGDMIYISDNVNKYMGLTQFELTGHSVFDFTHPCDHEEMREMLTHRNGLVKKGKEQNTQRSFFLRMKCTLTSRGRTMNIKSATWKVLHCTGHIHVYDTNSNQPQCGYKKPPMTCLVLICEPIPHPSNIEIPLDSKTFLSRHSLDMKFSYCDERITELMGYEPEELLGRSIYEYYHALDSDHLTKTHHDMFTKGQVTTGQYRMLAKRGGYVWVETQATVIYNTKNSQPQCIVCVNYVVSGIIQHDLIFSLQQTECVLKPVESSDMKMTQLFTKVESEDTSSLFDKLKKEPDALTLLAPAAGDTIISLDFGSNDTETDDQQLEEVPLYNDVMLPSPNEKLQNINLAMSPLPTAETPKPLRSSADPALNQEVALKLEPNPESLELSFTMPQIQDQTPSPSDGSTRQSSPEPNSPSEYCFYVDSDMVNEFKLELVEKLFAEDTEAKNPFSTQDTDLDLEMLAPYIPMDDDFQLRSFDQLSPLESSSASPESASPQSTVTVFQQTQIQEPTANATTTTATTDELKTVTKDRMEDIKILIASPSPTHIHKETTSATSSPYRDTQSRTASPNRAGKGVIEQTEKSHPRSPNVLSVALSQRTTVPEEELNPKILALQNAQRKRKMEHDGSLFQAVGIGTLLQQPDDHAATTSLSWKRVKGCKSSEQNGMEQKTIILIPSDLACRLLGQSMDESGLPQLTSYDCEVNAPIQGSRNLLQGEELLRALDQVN
Chain of Paired box protein Pax-6 (Homo sapiens) (P26367 whole entry, looked up): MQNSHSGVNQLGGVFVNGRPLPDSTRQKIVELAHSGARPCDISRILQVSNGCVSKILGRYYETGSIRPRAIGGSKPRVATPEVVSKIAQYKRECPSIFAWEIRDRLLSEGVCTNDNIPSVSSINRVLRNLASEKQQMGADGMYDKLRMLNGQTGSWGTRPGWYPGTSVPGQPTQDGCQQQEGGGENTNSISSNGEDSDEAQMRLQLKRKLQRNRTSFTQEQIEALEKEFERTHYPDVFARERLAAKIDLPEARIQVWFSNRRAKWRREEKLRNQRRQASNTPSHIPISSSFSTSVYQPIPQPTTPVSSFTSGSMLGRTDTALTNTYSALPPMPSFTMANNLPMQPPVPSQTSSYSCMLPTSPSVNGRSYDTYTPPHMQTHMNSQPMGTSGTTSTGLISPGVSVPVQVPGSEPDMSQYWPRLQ
Chain of Hepatocyte nuclear factor 6 (Homo sapiens) (Q9UBC0 whole entry, looked up): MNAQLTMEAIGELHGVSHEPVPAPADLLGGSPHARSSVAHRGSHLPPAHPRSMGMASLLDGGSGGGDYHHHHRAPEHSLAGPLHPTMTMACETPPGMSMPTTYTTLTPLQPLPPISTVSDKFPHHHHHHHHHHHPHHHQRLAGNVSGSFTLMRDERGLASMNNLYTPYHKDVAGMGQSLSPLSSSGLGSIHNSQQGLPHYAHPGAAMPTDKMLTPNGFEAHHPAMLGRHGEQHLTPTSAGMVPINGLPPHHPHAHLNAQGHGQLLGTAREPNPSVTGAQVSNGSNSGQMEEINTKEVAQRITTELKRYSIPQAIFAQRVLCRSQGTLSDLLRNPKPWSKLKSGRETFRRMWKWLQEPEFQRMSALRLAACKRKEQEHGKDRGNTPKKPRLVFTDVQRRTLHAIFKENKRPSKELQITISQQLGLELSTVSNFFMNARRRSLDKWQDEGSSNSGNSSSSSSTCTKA
Chain of Transcription factor Sp1 (Homo sapiens) (P08047 whole entry, looked up): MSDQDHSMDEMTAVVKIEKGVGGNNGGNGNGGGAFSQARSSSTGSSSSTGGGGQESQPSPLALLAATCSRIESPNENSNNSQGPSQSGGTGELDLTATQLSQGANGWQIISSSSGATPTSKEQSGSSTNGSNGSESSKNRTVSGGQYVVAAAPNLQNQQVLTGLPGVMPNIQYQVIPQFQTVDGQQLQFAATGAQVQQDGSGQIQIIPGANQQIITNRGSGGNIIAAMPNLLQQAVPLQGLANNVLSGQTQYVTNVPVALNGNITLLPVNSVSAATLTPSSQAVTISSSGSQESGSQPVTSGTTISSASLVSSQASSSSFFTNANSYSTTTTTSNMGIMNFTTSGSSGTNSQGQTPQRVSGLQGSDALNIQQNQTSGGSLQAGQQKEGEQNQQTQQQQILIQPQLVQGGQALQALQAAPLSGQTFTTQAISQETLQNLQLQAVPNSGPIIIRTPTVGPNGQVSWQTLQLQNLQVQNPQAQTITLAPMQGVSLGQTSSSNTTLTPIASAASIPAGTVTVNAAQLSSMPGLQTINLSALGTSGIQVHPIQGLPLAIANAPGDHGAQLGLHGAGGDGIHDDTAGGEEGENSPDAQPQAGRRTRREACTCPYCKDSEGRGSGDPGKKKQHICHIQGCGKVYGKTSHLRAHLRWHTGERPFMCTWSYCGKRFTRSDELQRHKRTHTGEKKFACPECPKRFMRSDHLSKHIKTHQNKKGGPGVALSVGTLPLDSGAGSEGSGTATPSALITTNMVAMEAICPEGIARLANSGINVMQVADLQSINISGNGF
Chain of Signal transducer and activator of transcription 3 (Homo sapiens) (P40763 whole entry, looked up): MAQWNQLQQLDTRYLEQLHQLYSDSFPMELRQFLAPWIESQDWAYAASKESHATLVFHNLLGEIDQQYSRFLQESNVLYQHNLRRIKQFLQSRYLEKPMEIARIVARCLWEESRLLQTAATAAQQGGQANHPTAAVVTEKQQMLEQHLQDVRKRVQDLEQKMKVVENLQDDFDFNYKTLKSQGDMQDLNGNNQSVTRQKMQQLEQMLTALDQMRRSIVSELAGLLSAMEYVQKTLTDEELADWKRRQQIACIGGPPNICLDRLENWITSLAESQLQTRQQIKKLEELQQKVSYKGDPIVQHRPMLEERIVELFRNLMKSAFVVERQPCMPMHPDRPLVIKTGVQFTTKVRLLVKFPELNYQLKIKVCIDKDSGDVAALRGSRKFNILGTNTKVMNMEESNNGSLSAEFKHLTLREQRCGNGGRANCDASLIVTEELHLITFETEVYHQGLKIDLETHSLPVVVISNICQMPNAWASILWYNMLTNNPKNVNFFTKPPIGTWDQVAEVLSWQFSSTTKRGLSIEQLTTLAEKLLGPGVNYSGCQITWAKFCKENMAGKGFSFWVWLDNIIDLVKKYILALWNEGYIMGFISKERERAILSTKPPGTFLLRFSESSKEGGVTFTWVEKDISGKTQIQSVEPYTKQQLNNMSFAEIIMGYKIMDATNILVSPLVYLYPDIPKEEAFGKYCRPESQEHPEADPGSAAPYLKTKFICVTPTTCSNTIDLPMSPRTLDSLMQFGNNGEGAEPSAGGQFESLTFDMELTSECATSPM

For orientation: AC50 means the midpoint of the concentration-response curve, whichever way the signal moves. Take `FC1(F)C(F)(F)C(F)(F)C2(F)C(F)(C1(F)F)C(F)(F)C(F)(F)C1(F)C(F)(F)C(F)(F)C(F)(F)C(F)(F)C12F` (stereo not given): the compound was classed as inactive in assay [1], in assay [2], in [3], in assay [4], in assay [5] and in assay [6]. The compound was classed as inactive in assay [7], in assay [8], in assay [9], in assay [10], in assay [12] and in assay [13]. The call in [14], in assay [15], in [16], in assay [17], in [18] and in assay [19] was inactive. In addition, the AC50 in [11] was 37.5 µM (active).

Turning to `COC(=O)Cc1cccc2ccccc12`, the result in assay [1], in [2], in assay [3], in assay [4], in [5] and in [6] was inactive. The outcome in assay [7], in assay [8], in assay [9], in assay [10], in [12] and in [13] was inactive. Also, the outcome in assay [14], in assay [15], in assay [16] and in assay [18] was inactive. In assay [11], the AC50 is 42.8 µM (active).

Consider `O=C1OC2(c3cc(Br)c(O)c(Br)c3Oc3c2cc(Br)c(O)c3Br)c2c(Cl)c(Cl)c(Cl)c(Cl)c21`, for which the result in assay [1], in assay [2], in [3], in assay [4], in assay [5] and in [6] was inactive. In addition, the call in assay [7], in assay [9], in assay [12], in [14], in assay [15] and in assay [17] was inactive. For the same compound, the call in assay [18] was inactive. The concentration at half-maximal activity (AC50) in [8] was 19.1 µM (active); in assay [10], 62.2 µM (active); in assay [11], 5.13 µM (active); in assay [13], 50.2 µM (active); in assay [16] it was 17 µM (active); in [19], 87.5 µM (active).
